What all share (details): mRNA level, 48 h; actives raise or lower the signal
Read-out in test [1]: Early growth response protein 1 (EGR1) transcription factor, EGR1 (gene 1958)
Nature of the test: LTEA_HepaRG_EGR1: Life Technologies and Expression Analysis (LTEA) Assay for Early growth response protein 1 (EGR1) transcription factor using HepaRG (AID 2283490). The method, boiled down:
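Differentiated HepaRG cells in serum-free induction medium exposed 48 hours, duplicate, to 8 half-log concentrations up to 100 uM in 0.5% DMSO. EGR1 mRNA measured by TaqMan qRT-PCR, normalized to ACTB, GAPDH, POLR2A; bidirectional fit versus DMSO.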

Read-out in test [2]: Ezrin (EZR), EZR (gene 7430)
Nature of the test: LTEA_HepaRG_EZR: Life Technologies and Expression Analysis (LTEA) Assay for Ezrin (EZR) using HepaRG (AID 2283491). The method, boiled down:
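Differentiated human HepaRG cells, 48 h after plating, were exposed in serum-free induction medium for 48 hours to eight half-log concentrations up to 100 uM in 0.5% DMSO. EZR mRNA was measured by TaqMan qRT-PCR, normalized to ACTB, GAPDH and POLR2A, and fitted bidirectionally against DMSO.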

Read-out in another test: CYP3A5 (gene 1577)
Nature of the test: LTEA_HepaRG_CYP3A5: Life Technologies and Expression Analysis (LTEA) Assay for CYP3A5 using HepaRG (AID 2283493). The gist of the method: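 HepaRG cells, plated 48 h then in serum-free induction medium, dosed in duplicate for 48 h with eight half-log concentrations up to 100 uM in 0.5% DMSO. Gene mRNA by Fluidigm TaqMan qRT-PCR, normalized to ACTB, GAPDH, POLR2A.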

Read-out in test [3]: Fatty Acid-Binding Protein 1 (FABP1), FABP1 (gene 2168)
Nature of the test: LTEA_HepaRG_FABP1: Life Technologies and Expression Analysis (LTEA) Assay for Fatty Acid-Binding Protein 1 (FABP1) using HepaRG (AID 2283494). The gist of the method:
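Differentiated human HepaRG cells exposed 48 h in serum-free induction medium to eight half-log concentrations up to 100 uM (0.5% DMSO), duplicate. FABP1 mRNA by qRT-PCR, normalised to ACTB, GAPDH, POLR2A; bidirectional fitting against DMSO.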

Read-out in test [4]: Cytochrome P450 7A1 (Homo sapiens) (UniProt P22680)
Nature of the test: LTEA_HepaRG_CYP7A1: Life Technologies and Expression Analysis (LTEA) Assay for Cytochrome P450 7A1 (CYP7A1) using HepaRG (AID 2283496). The method, boiled down: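 HepaRG cells plated 48 h, then switched to serum-free induction medium and exposed in duplicate for 48 h to 8-point half-log series from 100 uM in 0.5% DMSO. CYP7A1 mRNA by qRT-PCR (TaqMan), normalized to ACTB/GAPDH/POLR2A; bidirectional fit versus DMSO.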

Read-out in test [5]: Glutamate-cysteine ligase catalytic (GCLC), GCLC (gene 2729)
Nature of the test: LTEA_HepaRG_GCLC: Life Technologies and Expression Analysis (LTEA) Assay for Glutamate-cysteine ligase catalytic (GCLC) using HepaRG (AID 2283498). The gist of the method:
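Differentiated HepaRG cells exposed 48 h in serum-free induction medium, eight-point half-log series topping at 100 uM in 0.5% DMSO, duplicates. GCLC mRNA by qRT-PCR normalized to ACTB, GAPDH and POLR2A, fitted bidirectionally versus DMSO.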

Read-out in test [6]: growth arrest and DNA damage 45 (GADD45G), GADD45G (gene 10912)
Nature of the test: LTEA_HepaRG_GADD45G: Life Technologies and Expression Analysis (LTEA) Assay for growth arrest and DNA damage 45 (GADD45G) using HepaRG (AID 2283499). The gist of the method:
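GADD45G transcript level by qRT-PCR (housekeeping-normalized: ACTB, GAPDH, POLR2A) after 48 h chemical treatment of a single HepaRG lot in serum-free induction medium; eight-point half-log series up to 100 uM in 0.5% DMSO, duplicates, up- or down-regulation scored.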

Read-out in test [7]: Glutamate-cysteine ligase regulatory (GCLM), GCLM (gene 2730)
Nature of the test: LTEA_HepaRG_GCLM: Life Technologies and Expression Analysis (LTEA) Assay for Glutamate-cysteine ligase regulatory (GCLM) using HepaRG (AID 2283500). The gist of the method:
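Differentiated HepaRG cells exposed 48 h in serum-free induction medium to eight half-log concentrations up to 100 uM (0.5% DMSO). GCLM mRNA by TaqMan qRT-PCR, normalized to ACTB, GAPDH and POLR2A; bidirectional fit versus DMSO.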

Read-out in test [8]: Heat shock 70 kDa protein 1 (HSPA1A), gene 3303
Nature of the test: LTEA_HepaRG_HSPA1A: Life Technologies and Expression Analysis (LTEA) Assay for Heat shock 70 kDa protein 1 (HSPA1A) using HepaRG (AID 2283502). The method, boiled down:
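Human HepaRG cells in serum-free induction medium were exposed in duplicate for 48 h to 8 half-log concentrations, highest 100 uM, in 0.5% DMSO. HSPA1A mRNA read by TaqMan qRT-PCR, normalized to ACTB, GAPDH, POLR2A, fitted bidirectionally against DMSO.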

Read-out in test [9]: 3-Hydroxy-3-Methylglutaryl-CoA Synthase 2 (HMGCS2), HMGCS2 (gene 3158)
Nature of the test: LTEA_HepaRG_HMGCS2: Life Technologies and Expression Analysis (LTEA) Assay for 3-Hydroxy-3-Methylglutaryl-CoA Synthase 2 (HMGCS2) using HepaRG (AID 2283504). The method, boiled down: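 Readout is HMGCS2 transcript by qRT-PCR, housekeeping-normalised (ACTB/GAPDH/POLR2A) and fitted bidirectionally against 0.5% DMSO. Differentiated HepaRG cells received chemicals 48 h, duplicate wells, eight half-log concentrations topping at 100 uM.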

Read-out in test [10]: Insulin Like Growth Factor 1 (IGF1), IGF1 (gene 3479)
Nature of the test: LTEA_HepaRG_IGF1: Life Technologies and Expression Analysis (LTEA) Assay for Insulin Like Growth Factor 1 (IGF1) using HepaRG (AID 2283506). The gist of the method:
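Differentiated HepaRG cells in serum-free induction medium, exposed 48 h in duplicate to 8 half-log concentrations up to 100 uM in 0.5% DMSO. IGF1 mRNA by Fluidigm qRT-PCR, normalised to ACTB, GAPDH and POLR2A.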

Read-out in test [11]: Intercellular Adhesion Molecule 1 (ICAM1), ICAM1 (gene 3383)
Nature of the test: LTEA_HepaRG_ICAM1: Life Technologies and Expression Analysis (LTEA) Assay for Intercellular Adhesion Molecule 1 (ICAM1) using HepaRG (AID 2283507). The method, boiled down:
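ICAM1 transcript levels measured by qRT-PCR, normalized to three housekeeping genes (ACTB, GAPDH, POLR2A), after 48 h chemical exposure of HepaRG cells. Duplicate eight-point half-log series from 100 uM in 0.5% DMSO; gain or loss fitted against vehicle.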

Read-out in test [12]: Insulin-like growth factor-binding protein 1 (IGFBP1), IGFBP1 (gene 3484)
Nature of the test: LTEA_HepaRG_IGFBP1: Life Technologies and Expression Analysis (LTEA) Assay for Insulin-like growth factor-binding protein 1 (IGFBP1) using HepaRG (AID 2283508). The gist of the method:
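Read-out is qRT-PCR transcript level normalized to three housekeeping genes, fitted in both directions against 0.5% DMSO. Differentiated HepaRG cells received eight half-log concentrations (top 100 uM) in duplicate for 48 h in serum-free induction medium.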

Read-out in test [13]: Interleukin 6 (IL6), IL6 (gene 3569)
Nature of the test: LTEA_HepaRG_IL6: Life Technologies and Expression Analysis (LTEA) Assay for Interleukin 6 (IL6) using HepaRG (AID 2283509). The gist of the method: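 HepaRG cells exposed in duplicate for 48 h to eight half-log concentrations, top 100 uM, in 0.5% DMSO serum-free induction medium. mRNA measured by qRT-PCR, normalized to ACTB, GAPDH and POLR2A. Bidirectional fit versus DMSO.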

Read-out in test [14]: Cytochrome P450 3A7 (Homo sapiens) (UniProt P24462)
Nature of the test: LTEA_HepaRG_CYP3A7: Life Technologies and Expression Analysis (LTEA) Assay for CYP3A7 using HepaRG (AID 2283492). The gist of the method:
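CYP3A7 transcript measured by qRT-PCR (ACTB, GAPDH, POLR2A normalization) after 48 h chemical exposure of HepaRG cells in duplicate. Eight half-log concentrations, maximum 100 uM, 0.5% DMSO vehicle; bidirectional curve fitting against DMSO baseline.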

Read-out in test [15]: Cytochrome P450 4A22 (Homo sapiens) (UniProt Q5TCH4)
Nature of the test: LTEA_HepaRG_CYP4A22: Life Technologies and Expression Analysis (LTEA) Assay for Cytochrome P450 4A22 (CYP4A22) using HepaRG (AID 2283495). The method, boiled down:
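Gene expression measured by qRT-PCR against three housekeeping genes (ACTB, GAPDH, POLR2A), with gain or loss fitted relative to 0.5% DMSO vehicle. HepaRG cultures received 48 h chemical treatment, top concentration 100 uM, half-log steps, duplicate wells.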

Read-out in test [16]: Glutathione S-transferase M3 (GSTM3), GSTM3 (gene 2947)
Nature of the test: LTEA_HepaRG_GSTM3: Life Technologies and Expression Analysis (LTEA) Assay for Glutathione S-transferase M3 (GSTM3) using HepaRG (AID 2283501). The method, boiled down:
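GSTM3 transcript levels came from Fluidigm TaqMan qRT-PCR normalized to three housekeeping genes, fitted in both directions against DMSO. HepaRG cultures received chemicals for 48 h in serum-free induction medium (0.5% DMSO), 8 half-log concentrations up to 100 uM, duplicate.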

Read-out in test [17]: Hypoxia-inducible factor 1-alpha (Homo sapiens) (UniProt Q16665)
Nature of the test: LTEA_HepaRG_HIF1A: Life Technologies and Expression Analysis (LTEA) Assay for Hypoxia-inducible factor 1 (HIF1A) Trancription factor using HepaRG (AID 2283503). The method, boiled down:
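Differentiated HepaRG cells in serum-free induction medium exposed 48 h, in duplicate, to 8-point half-log series from 100 uM in 0.5% DMSO. HIF1A mRNA measured by TaqMan qRT-PCR, normalized to ACTB/GAPDH/POLR2A, fitted bidirectionally versus DMSO.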

Read-out in test [18]: Glutathione S-Transferase (GSTA2), GSTA2 (gene 2939)
Nature of the test: LTEA_HepaRG_GSTA2: Life Technologies and Expression Analysis (LTEA) Assay for Glutathione S-Transferase (GSTA2) using HepaRG (AID 2283497). The method, boiled down: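 Differentiated human HepaRG cells were exposed in duplicate for 48 h in serum-free induction medium, 8 points from 100 uM top in half-log steps, 0.5% DMSO. GSTA2 mRNA was measured by TaqMan qRT-PCR, normalized to ACTB, GAPDH and POLR2A; bidirectional fit versus DMSO.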

SMILES strings stand for the structures. The source made the active and inactive calls. How the source made its calls: active means hit-call score of the fitted dose curve at least 0.9, where 1 is the maximum; inactive means score below 0.9.

Results on three compounds are retold here after PubChem BioAssay (EPA / NIEHS).

Cytochrome P450 3A7 (Homo sapiens), sequence (P24462 whole entry, looked up): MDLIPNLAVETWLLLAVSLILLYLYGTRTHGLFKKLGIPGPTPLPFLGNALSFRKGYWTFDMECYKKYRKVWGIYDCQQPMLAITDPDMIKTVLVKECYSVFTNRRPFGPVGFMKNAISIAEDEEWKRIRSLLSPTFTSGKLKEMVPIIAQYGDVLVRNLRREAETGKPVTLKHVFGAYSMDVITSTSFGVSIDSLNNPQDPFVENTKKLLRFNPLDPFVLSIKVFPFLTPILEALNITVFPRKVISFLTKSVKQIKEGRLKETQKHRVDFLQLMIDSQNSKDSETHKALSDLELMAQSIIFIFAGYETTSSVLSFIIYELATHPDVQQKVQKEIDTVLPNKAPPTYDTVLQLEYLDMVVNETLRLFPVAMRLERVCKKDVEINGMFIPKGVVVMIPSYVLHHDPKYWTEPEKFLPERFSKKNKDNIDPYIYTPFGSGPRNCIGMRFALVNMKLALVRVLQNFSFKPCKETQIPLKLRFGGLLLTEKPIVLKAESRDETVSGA
Hypoxia-inducible factor 1-alpha (Homo sapiens), sequence (Q16665 whole entry, looked up): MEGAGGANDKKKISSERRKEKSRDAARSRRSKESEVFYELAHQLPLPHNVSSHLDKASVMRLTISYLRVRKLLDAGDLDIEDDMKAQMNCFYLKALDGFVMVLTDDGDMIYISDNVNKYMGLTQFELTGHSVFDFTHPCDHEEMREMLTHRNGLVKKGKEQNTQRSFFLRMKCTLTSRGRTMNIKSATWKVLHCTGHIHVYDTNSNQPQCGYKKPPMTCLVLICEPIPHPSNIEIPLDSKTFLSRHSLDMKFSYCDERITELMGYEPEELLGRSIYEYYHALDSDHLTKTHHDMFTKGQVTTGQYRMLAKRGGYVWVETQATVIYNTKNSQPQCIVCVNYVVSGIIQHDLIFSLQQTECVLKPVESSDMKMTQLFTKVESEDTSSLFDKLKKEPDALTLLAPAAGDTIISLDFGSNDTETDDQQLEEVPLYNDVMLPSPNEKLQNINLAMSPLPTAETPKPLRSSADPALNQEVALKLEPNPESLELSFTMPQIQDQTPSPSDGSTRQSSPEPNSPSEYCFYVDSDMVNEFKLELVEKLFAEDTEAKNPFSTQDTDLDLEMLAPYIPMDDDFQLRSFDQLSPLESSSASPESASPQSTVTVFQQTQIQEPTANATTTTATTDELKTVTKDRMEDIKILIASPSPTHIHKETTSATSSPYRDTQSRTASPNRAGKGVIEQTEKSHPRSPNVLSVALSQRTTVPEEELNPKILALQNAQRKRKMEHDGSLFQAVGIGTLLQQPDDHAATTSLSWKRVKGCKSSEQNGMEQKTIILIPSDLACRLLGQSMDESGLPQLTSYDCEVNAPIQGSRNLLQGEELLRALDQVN

For orientation: AC50 means the concentration giving half of the maximal activity seen. As to `CC(=O)N1CCN(c2ccc(OC[C@H]3CO[C@](Cn4ccnc4)(c4ccc(Cl)cc4Cl)O3)cc2)CC1`, the AC50 in [1] is 38.4 µM (active); in the test with CYP3A5 (gene 1577) it was 50 µM (active); in [3], 12.7 µM (active); in test [4], 12.9 µM (active); in test [5], 65.5 µM (active); in test [7], 88.7 µM (active). Further, the AC50 in test [8] was 79.5 µM (active); in test [9] it was 12.4 µM (active); in test [10], 12.4 µM (active); in [11] it was 26.6 µM (active); in [12], 15.1 µM (active); in [13], 31.2 µM (active). For the same compound, the compound was classed as inactive in [2] and in [6].
Regarding `CCCCCCCCCCCO`, the outcome (in test [1]; in [2]; in [14]; with CYP3A5 (gene 1577); in test [3]; in [15]) was inactive. Also, the compound was classed as inactive in [5], in test [6], in test [7], in test [16], in test [8] and in [17]. The outcome in test [9], in test [10], in test [11], in [12] and in test [13] was inactive.
In the case of `NC(=O)c1nc(-c2cccc(-c3cc(F)ccc3OCC(F)(F)C(F)(F)F)c2)n[nH]1`, the AC50 in test [1] was 84.4 µM (active); in [3] it was 50 µM (active); in test [15], 9.78 µM (active); in test [17], 87.2 µM (active); in test [9], 50 µM (active); in [10], 83.2 µM (active). Also, the AC50 was 78.1 µM (active) in test [12] and 78.6 µM (active) in test [13]. Further, the compound was called inactive (in test [2]; in test [14]; with CYP3A5 (gene 1577); in test [18]; in test [5]; in [6]). Also, the result in test [7] and in test [11] was inactive.
